Source: PMC7862700, “An all-to-all approach to the identification of sequence-specific readers for epigenetic DNA modifications on cytosine”

Assays:
Assay in all cases: DAPPL (digital affinity profiling via proximity ligation, sequencing); 10 mM Tris-HCl pH 7.5, 50 mM NaCl, 1 mM DTT, 4% glycerol, room temperature, 30 min; GST-TFs on glutathione beads, 16-mer random dsDNA library, 0.1% formaldehyde crosslink after washing; high values mean tight binding
FLI1 = molecular target: T1, FLI1 (Homo sapiens, UniProt Q01543 1-452); conditions: protein: recombinant; tags: N-terminal GST; dsDNA, one strand shown
T1 sequence: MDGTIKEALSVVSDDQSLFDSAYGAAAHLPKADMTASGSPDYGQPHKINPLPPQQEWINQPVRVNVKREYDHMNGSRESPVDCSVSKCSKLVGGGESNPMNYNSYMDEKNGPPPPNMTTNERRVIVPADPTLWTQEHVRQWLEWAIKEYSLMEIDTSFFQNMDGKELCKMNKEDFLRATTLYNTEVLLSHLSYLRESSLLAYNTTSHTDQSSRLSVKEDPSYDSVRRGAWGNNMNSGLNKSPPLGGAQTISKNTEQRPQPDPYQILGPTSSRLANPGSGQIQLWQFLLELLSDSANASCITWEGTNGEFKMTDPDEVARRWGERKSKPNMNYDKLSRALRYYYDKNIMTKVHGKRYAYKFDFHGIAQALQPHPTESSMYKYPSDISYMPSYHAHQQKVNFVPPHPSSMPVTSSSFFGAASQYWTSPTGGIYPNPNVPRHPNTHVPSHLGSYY
How it was run: (§1)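 After expression in yeast as GST fusions, human transcription factors were bound to glutathione beads, DNA-barcoded and mixed with a tag-only sample. The pools were incubated with 200 nmole of a 16-mer random double-stranded DNA library in Tris/NaCl/DTT/glycerol buffer (30 min, room temperature), washed and crosslinked with 0.1% formaldehyde. Proximity ligation with BsaI/T4 ligase ran for 1 h at 37 °C, before PCR amplification and sequencing on an Illumina NextSeq500. Binding signal is a hexamer's read frequency for a factor divided by its frequency for the tag-only sample.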

ELK1 = molecular target: T2, ELK1 (Homo sapiens, UniProt P19419 1-428); conditions: protein: recombinant; tags: N-terminal GST; dsDNA, one strand shown
T2 sequence: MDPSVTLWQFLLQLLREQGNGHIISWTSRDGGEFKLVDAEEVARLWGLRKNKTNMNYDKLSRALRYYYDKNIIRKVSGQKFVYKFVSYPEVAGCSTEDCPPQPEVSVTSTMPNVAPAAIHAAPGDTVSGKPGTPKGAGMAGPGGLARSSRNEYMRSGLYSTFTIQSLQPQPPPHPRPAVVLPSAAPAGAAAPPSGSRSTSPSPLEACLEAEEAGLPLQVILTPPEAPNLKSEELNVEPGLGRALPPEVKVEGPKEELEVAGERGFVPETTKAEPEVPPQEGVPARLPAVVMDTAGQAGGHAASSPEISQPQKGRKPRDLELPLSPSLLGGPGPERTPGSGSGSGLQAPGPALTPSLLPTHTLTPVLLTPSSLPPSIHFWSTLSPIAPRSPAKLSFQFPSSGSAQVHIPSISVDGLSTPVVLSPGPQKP
How it was run: as §1

GABPA = molecular target: T3, GABPA (Homo sapiens, UniProt Q06546 1-454); conditions: protein: recombinant; tags: N-terminal GST; dsDNA, one strand shown
T3 sequence: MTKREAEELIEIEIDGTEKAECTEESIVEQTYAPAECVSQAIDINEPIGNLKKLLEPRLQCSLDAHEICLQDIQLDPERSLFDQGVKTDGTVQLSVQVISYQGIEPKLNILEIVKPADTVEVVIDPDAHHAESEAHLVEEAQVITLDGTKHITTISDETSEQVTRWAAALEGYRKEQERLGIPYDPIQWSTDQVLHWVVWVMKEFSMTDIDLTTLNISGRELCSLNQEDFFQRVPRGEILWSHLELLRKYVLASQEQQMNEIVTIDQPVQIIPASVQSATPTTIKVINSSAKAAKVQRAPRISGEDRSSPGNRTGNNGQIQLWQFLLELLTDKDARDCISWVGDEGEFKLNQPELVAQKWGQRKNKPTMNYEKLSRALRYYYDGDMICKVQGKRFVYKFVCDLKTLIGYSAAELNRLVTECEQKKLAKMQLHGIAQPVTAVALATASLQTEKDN
How it was run: as §1

ERG = molecular target: T4, ERG (Homo sapiens, UniProt P11308 1-479); conditions: protein: recombinant; tags: N-terminal GST; dsDNA, one strand shown
T4 sequence: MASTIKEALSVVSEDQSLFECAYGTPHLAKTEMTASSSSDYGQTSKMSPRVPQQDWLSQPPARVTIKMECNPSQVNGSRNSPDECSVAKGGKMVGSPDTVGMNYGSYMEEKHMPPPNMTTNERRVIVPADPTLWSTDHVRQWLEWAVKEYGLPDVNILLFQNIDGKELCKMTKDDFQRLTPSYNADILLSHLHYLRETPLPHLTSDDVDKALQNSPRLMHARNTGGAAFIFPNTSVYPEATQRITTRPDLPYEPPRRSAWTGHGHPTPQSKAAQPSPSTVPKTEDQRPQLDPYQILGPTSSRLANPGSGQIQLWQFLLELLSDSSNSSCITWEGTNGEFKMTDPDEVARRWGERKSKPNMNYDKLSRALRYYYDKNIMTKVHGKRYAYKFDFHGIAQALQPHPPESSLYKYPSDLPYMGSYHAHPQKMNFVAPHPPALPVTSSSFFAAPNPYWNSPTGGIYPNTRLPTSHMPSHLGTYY
How it was run: as §1

ELF1 = ELF1 (Homo sapiens, UniProt P32519 1-619); conditions: protein: recombinant; tags: N-terminal GST; dsDNA, one strand shown
How it was run: as §1

EHF = molecular target: T5, EHF (Homo sapiens, UniProt Q9NZC4 1-300); conditions: protein: recombinant; tags: N-terminal GST; dsDNA, one strand shown
T5 sequence: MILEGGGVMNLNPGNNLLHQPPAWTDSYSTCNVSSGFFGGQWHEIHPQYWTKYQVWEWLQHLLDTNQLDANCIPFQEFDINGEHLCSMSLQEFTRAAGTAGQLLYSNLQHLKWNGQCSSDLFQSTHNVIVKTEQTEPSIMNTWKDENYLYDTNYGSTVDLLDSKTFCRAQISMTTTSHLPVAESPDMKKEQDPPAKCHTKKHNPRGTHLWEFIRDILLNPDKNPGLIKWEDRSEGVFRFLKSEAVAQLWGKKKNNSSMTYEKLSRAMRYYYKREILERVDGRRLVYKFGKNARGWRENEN
How it was run: as §1

SPI1 = SPI1 (Homo sapiens, UniProt P17947 1-270); conditions: protein: recombinant; tags: N-terminal GST; dsDNA, one strand shown
How it was run: as §1

SPIB = SPIB (Homo sapiens, UniProt Q01892 1-262); conditions: protein: recombinant; tags: N-terminal GST; dsDNA, one strand shown
How it was run: as §1

ELK3 = molecular target: T6, ELK3 (Homo sapiens, UniProt P41970 1-407); conditions: protein: recombinant; tags: N-terminal GST; dsDNA, one strand shown
T6 sequence: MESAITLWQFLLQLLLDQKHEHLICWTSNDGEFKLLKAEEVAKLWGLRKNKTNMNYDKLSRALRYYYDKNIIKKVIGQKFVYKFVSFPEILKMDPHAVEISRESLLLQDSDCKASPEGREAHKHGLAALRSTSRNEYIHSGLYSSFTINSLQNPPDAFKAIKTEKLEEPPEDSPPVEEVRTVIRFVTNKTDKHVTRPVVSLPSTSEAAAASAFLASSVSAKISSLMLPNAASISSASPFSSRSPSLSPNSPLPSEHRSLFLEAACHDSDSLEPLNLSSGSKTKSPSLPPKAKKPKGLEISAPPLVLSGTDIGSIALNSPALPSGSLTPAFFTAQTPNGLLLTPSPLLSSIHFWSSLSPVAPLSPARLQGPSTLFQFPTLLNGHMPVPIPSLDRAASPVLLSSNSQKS
How it was run: as §1

FEV = molecular target: T7, FEV (Homo sapiens, UniProt Q99581 1-238); conditions: protein: recombinant; tags: N-terminal GST; dsDNA, one strand shown
T7 sequence: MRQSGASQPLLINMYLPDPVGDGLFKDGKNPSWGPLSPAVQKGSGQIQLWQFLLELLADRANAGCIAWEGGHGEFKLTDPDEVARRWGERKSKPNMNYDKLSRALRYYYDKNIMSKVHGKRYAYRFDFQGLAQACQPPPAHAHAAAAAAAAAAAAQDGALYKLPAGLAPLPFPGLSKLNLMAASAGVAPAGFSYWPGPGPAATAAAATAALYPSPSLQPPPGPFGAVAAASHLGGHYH
How it was run: as §1

ETV5 = ETV5 (Homo sapiens, UniProt P41161 1-510); conditions: protein: recombinant; tags: N-terminal GST; dsDNA, one strand shown
How it was run: as §1

HSF1 = HSF1 (Homo sapiens, UniProt Q00613 1-529); conditions: protein: recombinant; tags: N-terminal GST; chain copies: 3; dsDNA, one strand shown
How it was run: as §1

SPIC = molecular target: T8, SPIC (Homo sapiens, UniProt Q8N5J4 1-248); conditions: protein: recombinant; tags: N-terminal GST; dsDNA, one strand shown
T8 sequence: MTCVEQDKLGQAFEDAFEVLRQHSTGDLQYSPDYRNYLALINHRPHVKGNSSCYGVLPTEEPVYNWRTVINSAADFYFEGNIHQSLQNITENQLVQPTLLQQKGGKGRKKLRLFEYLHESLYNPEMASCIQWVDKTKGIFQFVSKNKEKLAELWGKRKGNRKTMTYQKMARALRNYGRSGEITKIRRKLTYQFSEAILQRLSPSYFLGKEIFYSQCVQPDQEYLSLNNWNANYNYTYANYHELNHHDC
How it was run: as §1

ELF4 = ELF4 (Homo sapiens, UniProt Q99607 1-663); conditions: protein: recombinant; tags: N-terminal GST; dsDNA, one strand shown
How it was run: as §1

ELK4 = molecular target: T9, ELK4 (Homo sapiens, UniProt P28324-2 1-405); conditions: protein: recombinant; tags: N-terminal GST; dsDNA, one strand shown
T9 sequence: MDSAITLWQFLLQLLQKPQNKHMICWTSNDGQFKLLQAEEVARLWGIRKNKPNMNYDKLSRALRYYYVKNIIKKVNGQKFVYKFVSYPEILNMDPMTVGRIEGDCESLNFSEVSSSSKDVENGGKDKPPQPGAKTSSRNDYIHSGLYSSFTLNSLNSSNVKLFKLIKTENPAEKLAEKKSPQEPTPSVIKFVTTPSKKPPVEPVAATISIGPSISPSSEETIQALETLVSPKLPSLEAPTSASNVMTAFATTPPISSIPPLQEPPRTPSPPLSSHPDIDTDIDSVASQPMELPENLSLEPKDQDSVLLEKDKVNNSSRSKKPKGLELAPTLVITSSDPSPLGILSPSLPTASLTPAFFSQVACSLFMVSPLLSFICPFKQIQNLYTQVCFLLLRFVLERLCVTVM
How it was run: as §1

ETV2 = molecular target: T10, ETV2 (Homo sapiens, UniProt O00321 1-342); conditions: protein: recombinant; tags: N-terminal GST; dsDNA, one strand shown
T10 sequence: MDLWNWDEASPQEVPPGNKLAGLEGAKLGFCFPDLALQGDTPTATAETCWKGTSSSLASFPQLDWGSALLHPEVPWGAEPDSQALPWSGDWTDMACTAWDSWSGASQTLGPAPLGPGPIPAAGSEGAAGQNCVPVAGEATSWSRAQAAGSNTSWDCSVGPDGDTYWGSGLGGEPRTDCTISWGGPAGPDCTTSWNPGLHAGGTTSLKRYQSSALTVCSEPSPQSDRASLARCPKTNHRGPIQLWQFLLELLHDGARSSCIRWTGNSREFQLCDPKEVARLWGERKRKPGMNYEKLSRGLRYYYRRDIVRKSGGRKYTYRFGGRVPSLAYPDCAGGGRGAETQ
How it was run: as §1

ELF3 = molecular target: T11, ELF3 (Homo sapiens, UniProt P78545 1-371); conditions: protein: recombinant; tags: N-terminal GST; dsDNA, one strand shown
T11 sequence: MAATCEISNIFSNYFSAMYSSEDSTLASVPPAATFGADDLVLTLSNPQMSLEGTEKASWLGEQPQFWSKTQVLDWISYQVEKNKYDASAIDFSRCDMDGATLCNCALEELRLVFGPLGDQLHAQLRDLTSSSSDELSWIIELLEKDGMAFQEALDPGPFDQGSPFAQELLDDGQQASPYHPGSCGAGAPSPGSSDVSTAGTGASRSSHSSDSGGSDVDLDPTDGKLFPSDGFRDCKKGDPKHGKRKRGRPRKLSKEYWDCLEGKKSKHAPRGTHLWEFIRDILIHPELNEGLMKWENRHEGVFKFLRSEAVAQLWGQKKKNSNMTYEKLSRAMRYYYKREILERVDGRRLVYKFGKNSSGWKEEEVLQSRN
How it was run: as §1

ETV1 = ETV1 (Homo sapiens, UniProt P50549 1-477); conditions: protein: recombinant; tags: N-terminal GST; dsDNA, one strand shown
How it was run: as §1

ETV1, sequence (P50549 whole entry): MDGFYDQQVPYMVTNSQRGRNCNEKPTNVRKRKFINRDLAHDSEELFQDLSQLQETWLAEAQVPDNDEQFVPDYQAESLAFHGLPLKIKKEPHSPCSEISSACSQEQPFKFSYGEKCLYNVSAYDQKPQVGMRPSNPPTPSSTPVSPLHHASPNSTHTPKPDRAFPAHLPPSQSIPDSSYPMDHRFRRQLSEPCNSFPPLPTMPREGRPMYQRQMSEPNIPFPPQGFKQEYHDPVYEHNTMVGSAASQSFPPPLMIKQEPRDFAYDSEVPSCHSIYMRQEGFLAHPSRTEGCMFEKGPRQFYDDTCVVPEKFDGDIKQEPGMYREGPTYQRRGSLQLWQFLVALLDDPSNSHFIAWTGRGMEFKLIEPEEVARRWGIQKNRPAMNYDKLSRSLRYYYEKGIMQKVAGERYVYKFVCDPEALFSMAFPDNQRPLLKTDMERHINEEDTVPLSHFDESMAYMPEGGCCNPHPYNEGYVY
HSF1, sequence (Q00613 whole entry): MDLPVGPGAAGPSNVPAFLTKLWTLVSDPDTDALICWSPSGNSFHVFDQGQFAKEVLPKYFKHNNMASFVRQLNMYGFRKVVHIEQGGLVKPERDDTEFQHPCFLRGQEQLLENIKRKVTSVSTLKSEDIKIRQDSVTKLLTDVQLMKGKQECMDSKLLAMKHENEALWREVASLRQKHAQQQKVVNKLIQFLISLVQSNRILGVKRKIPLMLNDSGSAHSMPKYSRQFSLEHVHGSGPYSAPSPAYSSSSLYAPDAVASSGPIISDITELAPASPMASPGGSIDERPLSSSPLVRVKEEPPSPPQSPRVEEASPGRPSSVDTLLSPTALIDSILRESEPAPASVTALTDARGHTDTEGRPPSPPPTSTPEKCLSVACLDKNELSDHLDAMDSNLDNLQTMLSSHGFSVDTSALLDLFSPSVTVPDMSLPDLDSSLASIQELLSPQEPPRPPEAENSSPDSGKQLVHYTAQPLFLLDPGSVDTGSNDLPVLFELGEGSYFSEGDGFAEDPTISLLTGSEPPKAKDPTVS
ETV5, sequence (P41161 whole entry): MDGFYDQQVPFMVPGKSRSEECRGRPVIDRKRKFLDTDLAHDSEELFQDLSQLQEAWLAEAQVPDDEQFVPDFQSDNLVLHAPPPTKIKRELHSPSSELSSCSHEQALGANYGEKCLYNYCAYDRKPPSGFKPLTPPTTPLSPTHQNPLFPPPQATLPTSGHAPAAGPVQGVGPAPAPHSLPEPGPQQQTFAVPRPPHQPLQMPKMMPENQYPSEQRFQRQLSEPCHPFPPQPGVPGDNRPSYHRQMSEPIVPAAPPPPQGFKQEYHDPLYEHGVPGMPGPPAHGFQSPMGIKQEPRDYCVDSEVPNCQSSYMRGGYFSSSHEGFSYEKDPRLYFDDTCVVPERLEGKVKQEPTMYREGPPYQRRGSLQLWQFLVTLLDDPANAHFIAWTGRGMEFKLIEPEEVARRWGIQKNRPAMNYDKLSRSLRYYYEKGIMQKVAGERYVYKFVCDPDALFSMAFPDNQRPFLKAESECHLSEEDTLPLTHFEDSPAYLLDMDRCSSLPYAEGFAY
ELF1, sequence (P32519 whole entry): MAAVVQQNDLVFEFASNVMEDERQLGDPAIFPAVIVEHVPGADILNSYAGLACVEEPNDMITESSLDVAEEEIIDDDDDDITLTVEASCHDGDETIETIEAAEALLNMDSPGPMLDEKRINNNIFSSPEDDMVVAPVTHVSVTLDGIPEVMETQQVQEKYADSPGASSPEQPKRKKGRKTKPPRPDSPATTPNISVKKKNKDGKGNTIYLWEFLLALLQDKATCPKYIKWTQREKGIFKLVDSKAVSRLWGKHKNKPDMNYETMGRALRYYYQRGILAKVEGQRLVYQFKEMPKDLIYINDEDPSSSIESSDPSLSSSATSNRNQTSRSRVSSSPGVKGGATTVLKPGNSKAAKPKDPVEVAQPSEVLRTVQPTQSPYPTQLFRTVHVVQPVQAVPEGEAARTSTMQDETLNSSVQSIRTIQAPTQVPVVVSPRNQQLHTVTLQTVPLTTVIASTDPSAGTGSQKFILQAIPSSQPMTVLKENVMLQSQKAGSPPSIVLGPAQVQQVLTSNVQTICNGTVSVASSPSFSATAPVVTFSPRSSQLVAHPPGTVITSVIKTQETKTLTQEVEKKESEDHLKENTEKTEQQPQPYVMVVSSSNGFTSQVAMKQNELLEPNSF
SPIB, sequence (Q01892 whole entry): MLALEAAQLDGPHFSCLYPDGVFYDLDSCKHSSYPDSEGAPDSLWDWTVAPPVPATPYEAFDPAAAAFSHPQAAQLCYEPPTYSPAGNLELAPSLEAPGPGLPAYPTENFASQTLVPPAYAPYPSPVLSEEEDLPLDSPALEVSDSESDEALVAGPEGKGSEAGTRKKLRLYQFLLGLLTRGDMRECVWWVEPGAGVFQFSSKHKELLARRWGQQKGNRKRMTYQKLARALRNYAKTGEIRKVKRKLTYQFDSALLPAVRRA
ELF4, sequence (Q99607 whole entry): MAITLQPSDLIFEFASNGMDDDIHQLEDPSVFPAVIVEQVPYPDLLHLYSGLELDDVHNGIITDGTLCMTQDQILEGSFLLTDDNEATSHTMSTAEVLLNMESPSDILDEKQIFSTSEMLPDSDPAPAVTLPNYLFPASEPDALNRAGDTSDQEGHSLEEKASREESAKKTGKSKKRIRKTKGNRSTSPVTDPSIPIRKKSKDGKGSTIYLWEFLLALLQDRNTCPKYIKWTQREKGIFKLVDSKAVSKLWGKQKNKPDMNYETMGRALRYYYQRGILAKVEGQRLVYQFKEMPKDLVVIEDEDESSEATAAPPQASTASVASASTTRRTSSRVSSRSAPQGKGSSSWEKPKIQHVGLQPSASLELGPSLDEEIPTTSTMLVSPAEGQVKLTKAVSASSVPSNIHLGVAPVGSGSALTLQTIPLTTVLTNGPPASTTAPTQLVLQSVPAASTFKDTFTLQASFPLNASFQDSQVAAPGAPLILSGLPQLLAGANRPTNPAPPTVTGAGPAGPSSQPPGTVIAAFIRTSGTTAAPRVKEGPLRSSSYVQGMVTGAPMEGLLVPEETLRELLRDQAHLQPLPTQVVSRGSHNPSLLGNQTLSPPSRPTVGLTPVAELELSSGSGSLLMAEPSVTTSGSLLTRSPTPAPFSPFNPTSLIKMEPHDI

Question: GGAAAA was tested. Which binding signal (FLI1) did it give?
Answer: 1.16 fold enrichment (6-mer frequency, TF over GST control)

Question: And the binding signal (ELK1)?
Answer: 1.17 fold enrichment (6-mer frequency, TF over GST control)

Question: What about the binding signal (GABPA) of the same sequence?
Answer: 1.2 fold enrichment (6-mer frequency, TF over GST control)

Question: What about the binding signal (ERG) of the same sequence?
Answer: 1.3 fold enrichment (6-mer frequency, TF over GST control)

Question: And the binding signal (ELF1)?
Answer: 1.14 fold enrichment (6-mer frequency, TF over GST control)

Question: And the binding signal (EHF)?
Answer: 1.38 fold enrichment (6-mer frequency, TF over GST control)

Question: And the binding signal (SPI1)?
Answer: 1.2 fold enrichment (6-mer frequency, TF over GST control)

Question: What about the binding signal (SPIB) of the same sequence?
Answer: 1.35 fold enrichment (6-mer frequency, TF over GST control)

Question: What about the binding signal (ELK3) of the same sequence?
Answer: 1.22 fold enrichment (6-mer frequency, TF over GST control)

Question: What about the binding signal (FEV) of the same sequence?
Answer: 1.2 fold enrichment (6-mer frequency, TF over GST control)

Question: What about the binding signal (ETV5) of the same sequence?
Answer: 1.32 fold enrichment (6-mer frequency, TF over GST control)

Question: And the binding signal (HSF1)?
Answer: 1.62 fold enrichment (6-mer frequency, TF over GST control)

Question: What about the binding signal (SPIC) of the same sequence?
Answer: 1.29 fold enrichment (6-mer frequency, TF over GST control)

Question: And the binding signal (ELF4)?
Answer: 1.19 fold enrichment (6-mer frequency, TF over GST control)

Question: And the binding signal (ELK4)?
Answer: 1.01 fold enrichment (6-mer frequency, TF over GST control)

Question: What about the binding signal (ETV2) of the same sequence?
Answer: 1.22 fold enrichment (6-mer frequency, TF over GST control)

Question: What about the binding signal (ELF3) of the same sequence?
Answer: 1.39 fold enrichment (6-mer frequency, TF over GST control)

Question: What about the binding signal (ETV1) of the same sequence?
Answer: 1.27 fold enrichment (6-mer frequency, TF over GST control)
